Test results reported in PubChem BioAssay (NCI).
“And” between values parts separate entries of the source, which are not always exact repeats. Equal entries are not always repeated. This is part of a sample that, as a whole, favours compounds with a hit. Of some 83,000 tested, about 20% had one in any assay.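 The test compound was applied at a single concentration to cells in 96-well plates for 48 hours, and percent growth was recorded.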 Values without a mark were called inactive. The source made the active and inactive calls. How the source made its calls: active means growth percent below 10; inactive means the rest.

How the values were obtained:
Assay in all cases: NCI-60 one-dose screen, 48 h (100 = growth as untreated, 0 = no growth, -100 = all killed)
Conditions in all cases: 10 µM unless noted
SK-MEL-2 melanoma = tested on: SK-MEL-2 melanoma
EKVX NSCLC = tested on: EKVX NSCLC
SN12C renal = tested on: SN12C renal
UO-31 renal = tested on: UO-31 renal
TK-10 renal = tested on: TK-10 renal
ACHN renal = tested on: ACHN renal
CAKI-1 renal = tested on: CAKI-1 renal
A498 renal = tested on: A498 renal
CCRF-CEM leukemia = tested on: CCRF-CEM leukemia
MOLT-4 leukemia = tested on: MOLT-4 leukemia
SR leukemia = tested on: SR leukemia
RPMI-8226 leukemia = tested on: RPMI-8226 leukemia
OVCAR-8 ovarian = tested on: OVCAR-8 ovarian
OVCAR-5 ovarian = tested on: OVCAR-5 ovarian
OVCAR-4 ovarian = tested on: OVCAR-4 ovarian
SK-OV-3 ovarian = tested on: SK-OV-3 ovarian
IGROV1 ovarian = tested on: IGROV1 ovarian
OVCAR-3 ovarian = tested on: OVCAR-3 ovarian
HS 578T breast = tested on: HS 578T breast
NCI/ADR-RES ovarian = tested on: NCI/ADR-RES ovarian

Structure (SMILES) | growth (SK-MEL-2 melanoma) | growth (EKVX NSCLC) | growth (SN12C renal) | growth (UO-31 renal) | growth (TK-10 renal) | growth (ACHN renal) | growth (CAKI-1 renal) | growth (A498 renal) | growth (CCRF-CEM leukemia) | growth (MOLT-4 leukemia) | growth (SR leukemia) | growth (RPMI-8226 leukemia) | growth (OVCAR-8 ovarian) | growth (OVCAR-5 ovarian) | growth (OVCAR-4 ovarian) | growth (SK-OV-3 ovarian) [%] | growth (IGROV1 ovarian) | growth (OVCAR-3 ovarian) | growth (HS 578T breast) | growth (NCI/ADR-RES ovarian)
COc1cc(CO)cc2cc3ccccc3nc12 | 111% | 102% | 101% | 81.7% | 118% | 105% | 93.6% | -22.1% (active) | 99.1% | 99.4% | 96% | 101% | 101% | 106% | 107% | 109 | 106% | 110% | 108% | 111%
O=C(N=Nc1c(O)[nH]c2ccccc12)Nc1ccc(Br)cc1 | 93.5% | 86.6% | 99.3% | 66.8% | 90% | 83.7% | 76.3% | 72% | -43.8% (active) | 90.2% | 76.7% | 66.9% | 98.9% | 81.4% | 102% |  | 85.2% | 97.4% | 87.4% | 97.2%
Cc1c(C(C)(C)O)cn2ncnc(Oc3ccc(NC(=O)Nc4ccc(Cl)c(C(F)(F)F)c4)cc3)c12 | 75.9% | 30.8% | 44.3% | 50.9% | 45.9% | 21% | 29.2% | 11.6% | 34.1% | 18.2% | -3.12% (active) | 37% | 49.1% | 100% | 21% |  | 37.6% | 26.2% | 49.4% | 64%
CCCCCCNC(=O)Oc1ccc(/C(=C(/CC)Cc2ccccc2)c2ccc(OCCCN(C)C)cc2)cc1 | 106% | 89.2% | 87.1% | 59% | 82.2% | 100% | 89.6% | 89.9% | 69.4% | 67.1% | -9.68% (active) | 75.2% | 83.9% | 90.5% | 81.7% |  | 68.1% | 95.3% | 86.3% | 72.2%
Nc1ncc(-c2ccc3ncnc(N4CCc5ccc(Cl)cc54)c3c2)cc1C(F)(F)F | 14.1% | 6.87% (active) | 20.6% | -12% (active) | -3.58% (active) | 11% | -9.77% (active) | -62.5% (active) | 21.6% | 7.2% (active) | -5.75% (active) | -3.24% (active) | 25.2% | 12.2% | 8.43% (active) |  | -53.3% (active) | 10.8% | -14.3% (active) | 20.3%
COc1ccc(C(CC(=O)c2ccc3c(c2)OCO3)C(=O)O)cc1OC (configuration not stated) | 114% and 87.8% | 99.9% | 98% and 102% | 113% and 83.3% | 109% and 108% | 118% and 98.7% | 91.4% and 95.3% | 104% and 106% | 96% and 97.5% | 108% and 96.1% | 116% and 90.8% | 103% and 96.1% | 107% and 106% | 118% and 99.9% | 132% and 108% |  | 131% and 106% | 119% and 102% | 94.8% and 121% | 106% and 98.5%
C[C@@H]1O[C@@H](O[C@H]2[C@@H](OC(=O)[C@]34CCC(C)(C)C[C@H]3C3=CC[C@@H]5[C@@]6(C)C[C@H](O)[C@H](O[C@@H]7O[C@H](CO)[C@@H](O)[C@H](O)[C@H]7O)[C@@](C)(CO)[C@@H]6CC[C@@]5(C)[C@]3(C)C[C@H]4O)OC[C@@H](O)[C@@H]2O)[C@H](O)[C@H](O[C@@H]2OC[C@@H](O)[C@H](O[C@@H]3OC[C@](O)(CO)[C@H]3O[C@@H]3OC[C@@H](O)[C@H](O)[C@H]3O)[C@H]2O)[C@H]1O[C@@H]1OC[C@](O)(CO)[C@H]1O | 17.5% | 39.7% | 25.5% | 28.6% | 74.2% | 78% | 71.8% | 5.96% (active) | 86% | 86.6% | 67.5% | 64% | 98.8% | 78.1% | 42.5% |  | 86.4% | 89.6% | 97.9% | 80.5%
N#Cc1c(-c2cccc(F)c2)cc(-c2cccnc2)[nH]c1=O | 110% | 106% | 96.4% | 90.2% | 106% | 101% | 95.9% | 116% | 104% | 99.7% | 91.3% | 98.8% | 100% | 98.9% | 113% |  | 110% | 108% | 104% | 105%
COc1ccc(-c2cc3cnc4ccccc4c3oc2=O)cc1 | 120% | 101% | 100% | 88.7% | 99.2% | 106% | 89.7% | 93.1% | 89% | 104% | 74.6% |  | 105% | 101% | 103% | 93.9 | 106% | 106% | 100% | 102%
O=S(=O)(Nc1cc(Sc2cccc3cccnc23)c(O)c2ccccc12)c1ccc(F)cc1 | 1.64% (active) | 37.1% | -15% (active) | -11.2% (active) | 17.1% | 0.351% (active) | 11.9% | 70.4% | 5.42% (active) | -18.4% (active) | 4.77% (active) | -12.8% (active) | 5.74% (active) | 38.9% | -99% (active) |  | 1.46% (active) | -87.6% (active) | 50% | 3.32% (active)
O=C1C(N2CCOCC2)=C(I)C(=O)c2ncccc21 | 91.1% | 89.3% | 60.6% | 54.3% | 111% | 58.7% | 76.1% | 102% | 62.4% | 50.5% | 19.2% | 91.2% | 69.5% | 97.8% | 59% |  | 54.5% | 69.8% | 65.1% | 75.4%
CN(C)CCN1C(=O)c2c(c3c4ccccc4n4c3c3c2c2ccccc2n3C2CC(O)C(O)C4(C)O2)C1=O (configuration not stated) | 32.6% | 46.8% | 22.1% | 24.1% | 24.6% | -12.6% (active) | 19.6% | 32% | 31.1% | 0.948% (active) | 5.57% (active) |  | 25.3% | 55.6% | 29.3% | 25.3 | 16.5% | 41.4% | 41.7% | 54.5%
COc1ccc(-c2ccccc2)cc1-c1c(Nc2cc(Cl)cc(Cl)c2O)c(=O)c1=O | -26.5% (active) | 10.2% | 6.31% (active) | 6.3% (active) | 12.8% | 3.24% (active) | -12.6% (active) | -17.6% (active) | 19.5% | 13.2% | 23.2% | 25.4% | 12.3% | 28.7% | 16.8% |  | 31% | 5.32% (active) | 3.42% (active) | 1.38% (active)
CONC1=Nc2cc(NC(N)=NCc3ccccc3)c(N(C)C3CCCCC3)cc2OC1 | 91.5% | 62% | 64.8% | 75.5% | 82.3% | 79.1% | 93.7% | 82.4% | 68.2% | 54.2% | -12.1% (active) | 38.5% | 83.9% | 65.5% | 73.8% |  | 59.6% | 77.4% | 71.4% | 99.8%
